The values that follow come from PubChem BioAssay AID1053197 (The Scripps Research Institute Molecular Screening Center, 2014).

The whole screen tested about 370,000 compounds, of which about 2,600 (0.7%) were called active. Only a selection was taken, and actives are over-represented in it overall. A number with no mark means an inactive call.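 The calls were made as follows: active = inhibition above a cutoff: mean of compounds within the control limits plus 3 SD of those (cut at about 17% in these data); inactive = the rest.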

In general, inhibition refers to the change of the read-out against control, counted positive when it falls.

Chain of Sialate O-acetylesterase (Homo sapiens) (Q9HAT2 whole entry, looked up): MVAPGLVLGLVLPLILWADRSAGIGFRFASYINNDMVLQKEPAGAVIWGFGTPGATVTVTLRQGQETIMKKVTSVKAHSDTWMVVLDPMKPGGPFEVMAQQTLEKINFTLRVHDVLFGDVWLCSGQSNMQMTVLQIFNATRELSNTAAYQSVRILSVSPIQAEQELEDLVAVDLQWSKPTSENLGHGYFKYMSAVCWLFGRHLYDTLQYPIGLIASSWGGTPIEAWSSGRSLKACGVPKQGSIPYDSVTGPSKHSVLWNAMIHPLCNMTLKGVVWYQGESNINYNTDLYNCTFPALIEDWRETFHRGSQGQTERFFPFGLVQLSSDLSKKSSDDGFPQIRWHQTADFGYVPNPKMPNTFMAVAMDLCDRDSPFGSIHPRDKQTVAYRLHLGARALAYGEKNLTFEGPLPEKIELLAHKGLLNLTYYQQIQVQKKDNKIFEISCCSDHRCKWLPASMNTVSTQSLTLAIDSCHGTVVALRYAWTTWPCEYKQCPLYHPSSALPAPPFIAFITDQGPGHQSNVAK

The assay concerns the target Sialate O-acetylesterase (Homo sapiens) (UniProt Q9HAT2). Briefly: human SIAE inhibitors, primary screen, biochemical, fluorescence polarization, FP-Rh probe, 1536-well HTS (AID 1053197).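 Also: 0% = plate median of compound wells and 100% = probe without SIAE protein.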 Particulars: SIAE FP-Rh probe binding, at 9.66 µM, active compounds read high. For orientation: Fluorescence polarisation rises when a labelled molecule tumbles more slowly, as on binding a larger partner.
`CCOc1cccc(-c2nnc(SCC(=O)NC3CC3)n2C)c1`: the inhibition is -3.03%.
Regarding `CCN1N=C(c2ccccc2)CCC1=O`, the inhibition was -3.71%.
In the case of `Cc1[nH]c2ccccc2c1C(=O)CN1CCCC(C)C1` (configuration not stated) it was -6.16%.
Then `O=C(N/N=C/c1sc(N2CCCCC2)nc1-c1cccs1)c1cccnc1`, with 19.6% (active); and `C=CCN1C(=O)[C@H](CC(=O)NCCCN2CCCC2=O)[C@@]2(C(=O)OCC)CCCC=C12`, with 4.17%; and `COc1cc(C(=O)Nn2c(CC(C)C)nc3ccccc3c2=O)cc(OC)c1OC`, with -1.34%.
Then `CC1(C)CC(=O)C(N=Nc2ccc(S(=O)(=O)N3CCCCCC3)cc2)=C(O)C1`, with -6.58%; and `CN(C)c1ccc(N/C=C/C(=O)C(F)(F)F)cc1`, with 17.9% (active).
Consider `CN(C)CC(=O)N[C@@H]1C[C@@H]2O[C@H](CO)CC[C@@H]2O[C@@H]1CCc1ccc(C#Cc2ccccc2)cc1`, for which the inhibition is 5.34%.
Then `Cc1nc(N2CCOCC2)sc1C(=O)NN`, with 4.29%.
Then `CCOC(=O)c1cc2cc(-c3c(C(=O)OCC)oc4cc(O)cc(O)c4c3=O)ccc2o1`, with 17.1%; and `COC(=O)[C@]12C[C@H](CC(=O)NCc3cccs3)C(=O)N(CCc3ccc(OC)c(OC)c3)C1=C[C@H](C(C)C)O[C@@H]2C1CC1`, with 9.66%; and `COc1ccc2c(C(C)c3ccc(N)cc3)cn(C)c2c1` (configuration not stated), with 15.5%.
Then `CCCC(=O)NC(=S)Nc1ccc(CN2CCOCC2)cc1`, with -1.23%; and `CCCCN1CCN(C(=O)c2ccc3c(c2)NC(=O)C(C)(C)O3)CC1`, with -0.65%; and `Cc1ccc(C2Nc3cccc4cccc(c34)N2)cc1`, with 29.6% (active).
Consider `CCC(=O)OCCCN1C(=O)CCC12CCC(c1ccccc1)CC2` (configuration not stated), for which the inhibition was 10.2%.
In the case of `CC(C)N1CCCCC(NC(=O)C(C)(C)C)C1=O` (configuration not stated) it was -4.73%; in that of `O=S(=O)(c1ccc(Br)cc1)N1CCC(c2nc3ccccc3[nH]2)CC1`, -5.23%; in that of `Cc1cccc(N2C(=O)SC(SC(=Nc3ccccc3)Nc3ccccc3)C2=O)c1` (configuration not stated), 18.1% (active).
In the case of `O=C(NCc1cccs1)C1CCN(S(=O)(=O)c2ccccc2[N+](=O)[O-])CC1` it was -0.55%.
In the case of `Cc1ccccc1CS(=O)(=O)Cc1ccc(C(=O)Nc2ccc(Cl)cc2)o1` it was -4.56%.
